Lassa entry inh: blocks Lassa virus binding to or entry into cells | Lassa virus pseudotype entry inhibition, cell reporter | Potency, µM (titrated, usually from 37.9 µM), without a hit: top-dose activity change, negative = inhibition, most hits filed as inhibitors | actives 1.2% (n = 300,000) | AID 540256; calls by dose curve; tested in HEK293 cells; note: nearly all actives have a fitted effect of over 50% in size
RE007 growth inh: less growth of the S. pombe RE007 Vpr strain; S. pombe RE007 Vpr strain, BacTiter-Glo ATP luminescence, 24 h; Potency, µM (titrated, usually from 92.2 µM), for inactives: at the top dose activity change, negative = less growth, hits mostly inhibitors; actives 0.21% (n = 360,000); AID 651644; active = well fitted falling curve with a large enough effect; inconclusive = small, poorly fitted or top-dose-only effect; inactive = no such curve, though single readings can be large or run the other way; note: nearly all actives have a fitted effect of over 50% in size
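Fission yeast RE007 carrying one integrated HIV-1 vpr copy, seeded at OD 0.01 in PMG+AL medium with 23 nL pinned compound. Grown 24 h at 30 degrees; viability read by BacTiter-Glo luminescence after 5 min.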
Sm TGR block: inhibitors of Schistosoma mansoni thioredoxin glutathione reductase | Q962Y6 | purified TGR, DTNB reduction, TNB absorbance 405 nm | Potency, µM (titrated, usually from 114 µM), for inactives: at the highest dose activity change, negative = inhibition, hits mostly inhibitors | actives 3% (n = 360,000) | AID 485364; note: nearly all actives have a fitted effect of over 60% in size
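First, TGR (20 nM dispensed) and NADPH were mixed with compound. Second, a 15 min room-temperature incubation followed. Third, further NADPH and then DTNB were added to start the reaction. Finally, TNB absorbance was monitored kinetically.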
FMDV inh: blocks foot and mouth disease virus; Potency, µM (doses to about 57.9 µM), without a hit: at the highest dose activity change, negative = inhibition, usual class: inhibitors; actives 1.2% (n = 410,000); AID 1159524; FMDV antiviral cell-based qHTS; calls by dose curve; tested in HEK293T cells; note: read-out not given here; nearly all actives have a fitted effect of over 45% in size
HCV inh: HCV inhibition; Huh7.5.1 HCVcc-Cre infection, luciferase reporter, 44 h; Potency, µM (top dose mostly 41.8 µM), without a hit: at the top dose activity change, negative = inhibition, actives largely listed as inhibitors; actives 3.4% (n = 340,000); AID 651820
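Infectious HCVcc-Cre (~0.5 moi) was added to cells just after compound, with cells seeded 4 h earlier at 1,000 per well. Luciferase activity after 44 h culture reported infection; substrate was incubated 15 min at room temperature before reading.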
MARV entry inh: Marburg virus entry inhibition | Marburg virus pseudotyped entry inhibition, cell reporter | actives 1.8% (n = 300,000) | Potency, µM (series often up to 37.8 µM), for inactives: top-dose activity change, negative = inhibition, actives largely listed as inhibitors; calls by dose curve; tested in HEK293 cells
* = called active by the depositor; u = inconclusive; x = no result given; ! = a repeat was not active; [ ] = another dose, or the depositor's remark. Shown are actives, neighbours in structure and some others; about 7.2% of the full set was active somewhere. Unless noted, calls come from the whole dose curve; as a rule, active = well fitted curve in the direction sought with a large enough effect; inconclusive = small, poorly fitted or top-dose-only effect, or another doubt; inactive = no such curve, though single readings can be large; an effect the other way counts as inactive or inconclusive. % is set by controls: 0 for no effect and ±100 for the full control effect; potency is the fitted concentration of half-maximal effect.

SMILES	Lassa entry inh	RE007 growth inh	Sm TGR block	FMDV inh	HCV inh	MARV entry inh
COc1ccccc1CN1C[C@@H]2C[C@@H](C3=Cc4cc(Cl)ccc4OC3)N3CCC[C@@]23C1=O	x	-21.5%	-22.5%	-22.3%	11.2µM*	x
COc1ccc(/C=C/C(=O)c2ccc(OC)cc2OC)cc1	x	-14.0%	-12.8%	52.1%	u	x
COC(=O)c1ccc(CN2CCOc3ccc(C(O)c4cccnc4)cc3C2)cc1 (configuration not stated)	x	x	x	-25.5%	x	x
O=C(CCc1nnc(Cc2c[nH]c3ccccc23)o1)NC(C1CC1)C1CC1	-19.7%	96.0%	u	-8.7%	-28.5%	u
Cc1ccc(NC(=S)NCCN(C2CCCCC2)C2CCCC2)cc1C	u	-9.1%	-22.3%	-16.3%	u	9.2µM*
CCOC(=O)c1c(C)c(C(=O)NCCc2ccc(OC)cc2)c(C)n1C	x	x	7.8%	4.9%	x	-3.4%[46.1 µM]
COc1ccc(-c2cc(CNC(=O)CCl)on2)cc1	u	20.0%	35.5µM*	u	u	u
CC(C)c1c(C(=O)N2CCCCC2c2cccnc2)cnn1-c1nccc(-c2cccs2)n1 (configuration not stated)	x	x	x	-18.0%	x	x
COc1cc(NC(=O)NCCc2c(C)nn(C)c2C)cc(OC)c1OC	15.9%[46.1 µM]	x	1.3%	15.0%	x	x
CCOC(=O)c1cnc(N2CC2)nc1N	u	0.5%	x	-0.1%	-8.2%	10µM*
Cc1nc2ccccn2c(=O)c1CCN1CCC(C(=O)c2ccc(F)cc2)CC1	-10.1%	-8.1%	6.8%	-2.5%	u	6.31µM*!
O=C1N(Cc2cccc(Cl)c2)C[C@@H]2C[C@@H](c3cccn3-c3nccs3)N3CCC[C@@]123	u	-25.4%	-29.9%	u	u	11.2µM*
Clc1ccc2c(c1)c1cc(Cl)ccc1n2CN1CCOCC1	u	u	-6.5%	-6.4%	22.4µM*	-21.8%
O=C(C1=C[C@H](c2csc3ccccc23)C[C@H](OCCCCO)O1)N1CCN(Cc2ccccc2)CC1	x	-12.0%	17.8µM*	u	-3.6%	x
CCOC(=O)c1cnc(SC)nc1N	11.1%	-25.4%	0.7%	12.8%	7.3%	29.5%
CCCCc1c(-c2ccccc2Br)ncn1CCc1ccccc1OC	x	-8.2%	x	u	x	x
COc1ccccc1CCn1cnc(-c2ccc(Br)cc2)c1C(C)C	x	-20.6%	x	u	x	x
CC1CN(C(=O)N2CCC(C(=O)NCCC3=CCCCC3)CC2)c2ccccc2O1 (configuration not stated)	3.8%[46.1 µM]	x	-5.1%	0.9%	x	x
COc1ccc(S(=O)(=O)Nc2ccc3c(c2)OCCO3)cc1Cl	-6.4%	-6.9%	-17.3%	6.3%	11.2µM*	-15.8%
Cc1ccccc1CN1C[C@@H]2C[C@@H](c3cnc(N4CCOCC4)s3)N3CCC[C@@]23C1=O	x	-1.5%	15.8µM*	-10.7%	u	x
CCCCc1c(-c2ccccc2OC)ncn1CCc1ccccc1Cl	x	-26.2%	x	35.5µM*	x	x
O=C1C(Cl)=C(NCCCN2CCOCC2)C(=O)c2ccccc21	u	-28.2%	x	-28.8%	10µM*	u
CCCCc1c(-c2ccccc2OC)ncn1CCc1cccc(F)c1	x	-26.3%	x	u	x	x
COc1ccc(S(=O)(=O)Nc2ccc3c(c2)n(C)c(=O)n3C)cc1OC	u	58.1%	3.5%	18.4%	3.16µM*	-5.2%[46.1 µM]
COc1ccc(CCNc2ccc(S(=O)(=O)N3CCN(C)CC3)cc2[N+](=O)[O-])cc1	-23.8%	-5.6%	-7.8%	-17.7%	u	u
SMILES	Lassa entry inh	RE007 growth inh	Sm TGR block	FMDV inh	HCV inh	MARV entry inh
CC(=O)N[C@@H](Cc1ccc(O)cc1)C(=O)N[C@H](C(=O)N[C@@H](C)C(=O)N[C@H](C#N)CC(=O)O)C(C)C	x	x	0.2%	x	x	x
COc1ccc(CN(C)c2ccc(S(=O)(=O)N3CCN(C)CC3)cc2[N+](=O)[O-])cc1OC	u	-5.9%	-13.6%	u	0.562µM*	u
CCCCCc1c(CC)ncn1CCc1ccccc1OC	x	u	x	39.8µM*	x	x
OC(c1ccccc1)C(O)c1ccccc1 (configuration not stated)	x	25.4%	x	-11.4%	8.9%	x
Cc1ccc(C(=O)CN2/C(=C(\O)c3ccccc3)C(=O)c3ccccc3S2(=O)=O)c(C)c1	18.3µM*	4.8%	7.5%	-8.3%	u	u
CC(C)CCNC(=O)C1CCN(C(=O)c2cc3sccc3n2Cc2ccc(Cl)cc2)CC1	x	x	6.8%	u	x	u
COCCCN1C(=O)C(CC(=O)NC2CCCC2)CC(C(=O)N(C(C)C)C(C)C)=C1C (configuration not stated)	x	1.8%	x	-14.7%	x	x
CNC(=O)c1c(NC(=O)c2ccco2)sc2c1CCC2	x	-16.3%	31.6µM*	14.8%	11.2µM*	x
O=C(C1=C[C@H](c2ccc(Br)cc2)C[C@H](OCCCCO)O1)N1CCN(Cc2ccccc2)CC1	x	1.2%	35.5µM*	0.0%	u	x
CCNc1ccc(Br)cc(C(=O)/C=C/c2ccc(Cl)cc2Cl)c1=O	u	-18.6%	2.24µM*	u	8.91µM*	u
CCN1CCCC1CNCc1cc2ccc(SC)cc2nc1-c1cc(OC)ccc1OC (configuration not stated)	x	x	x	-1.8%	x	x
CC(=O)OCCCNc1cc(Sc2ccc(Cl)cc2)c2nonc2c1[N+](=O)[O-]	15.5%	-7.1%	3.16µM*	31.6µM*	4.2%	6.9%
Cc1ncc(CNC(=O)N(CCCl)N=O)c(N)n1	0.2%	29.5%	-22.1%	-16.5%	2.82µM*	u
CCOc1ccc(NC(=O)C2CCN(c3nc4ccccc4[nH]3)CC2)cc1	-2.4%[46.1 µM]	x	-1.1%	-0.6%	x	x
Nc1ncc(-c2cccc(S(N)(=O)=O)c2)c2scc(-c3ccc(F)c(Cl)c3)c12	22.3µM*	x	x	x	x	x
Cc1cc2c(cc1C)CSC(c1c(O)ccc3ccccc13)SC2	u	u	-8.4%	u	u	u
Nc1nc(Sc2ccc([N+](=O)[O-])cc2[N+](=O)[O-])n[nH]1	x	4.7%	31.6µM*	-18.7%	15.6%	x
O=C(CC1(c2cccc(F)c2)CC(=O)N(Cc2cccnc2)C1=O)N1CCCCCCC1 (configuration not stated)	x	x	x	1.1%	x	x
O=C(Nc1ccc(Cl)cc1)c1ccc(-n2cnnc2)cc1	10.2%[46.1 µM]	x	-6.3%	-12.3%	x	x
O=C(/C=C/c1ccccc1)Nc1sc2c(c1C(=O)O)CCC2	x	-29.8%	u	41.1%	0.5%	x

Screening data as filed in PubChem BioAssay.
